From PubChem BioAssay
Most compounds without a hit are left out; they make up all but 12% or so of the library.
Pf growth 48h: P. falciparum growth inhibition at 48 hours (one generation) | Potency, µM (titrated, usually from 28.7 µM), for inactives: top-dose activity change, negative = inhibition, usual class: inhibitors | 310,000 compounds, 5.9% hits | AID 504832 | P. falciparum luciferase growth in erythrocytes, 48 h; also: % is scaled to controls: 0 for no effect and ±100 for the full control effect
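Here the parasites carry a stable luciferase gene and grow inside erythrocytes in Albumax-based RPMI medium with compound for one erythrocytic cycle. Activity is scored as loss of luminescent signal.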
Pf growth 96h: P. falciparum growth inhibition at 96 hour, primary screen for plastid delayed-death inhibitors. P. falciparum luciferase reporter growth, 96 h. Potency, µM (titrated, usually from 28.7 µM), for inactives: top-dose activity change, negative = inhibition, usual class: inhibitors. 320,000 compounds, 6.9% hits. AID 504834; also: % is scaled to controls: 0 for no effect and ±100 for the full control effect
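Delayed-death screen, second-generation endpoint: infected erythrocytes, 2% hematocrit, 0.05% parasitemia final; 96 hours at 37 C, 5% CO2; luciferase detection reagent; luminescence decrease equals reduced growth.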
Sm TGR inh: inhibitors of Schistosoma mansoni thioredoxin glutathione reductase; Potency, µM (highest dose often 114 µM), inactives show at the top dose activity change, negative = inhibition, actives largely listed as inhibitors; purified TGR, DTNB reduction, TNB absorbance 405 nm; 360,000 compounds, 3% hits; also: % is scaled to controls: 0 for no effect and ±100 for the full control effect; nearly all actives have a fitted effect of over 60% in size
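TGR 20 nM + NADPH 100 uM (dispensed conc.), cpd preinc 15 min RT; start with NADPH (500 uM addition) then DTNB (15 mM addition). Kinetic TNB absorbance, 405 nm filter. Four-parameter Hill fit across titration.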
SARS PLP yeast: blocks SARS-CoV papain-like protease in a yeast assay; Potency, µM (top dose mostly 32.9 µM), for the others: top-dose activity, positive = growth rescue, hits mostly activators; AID 485353; 330,000 compounds, 0.19% hits; S. cerevisiae expressing SARS-CoV PLpro, growth rescue; calls by dose curve; also: 0% is about no effect; nearly all actives have a fitted effect of over 55% in size
* marks the source's active call; other numbers are inactive results; [ ] = remark or other dose. Unless noted, calls follow the shape of the dose curve; as a rule, active = well fitted curve in the direction sought with a large enough effect; inconclusive = small, poorly fitted or top-dose-only effect, or another doubt; inactive = no such curve, though single readings can be large; an effect the other way counts as inactive or inconclusive. Potency is read from the fitted curve at half-maximal effect.

Results for COCC(C)n1c(C)cc(C(=O)CN2C(=O)NC(Cc3c[nH]c4ccccc34)C2=O)c1C (stereo unspecified) ?
Pf growth 96h: 5.2µM*; Sm TGR inh: 0%; SARS PLP yeast: 6%

Results for COC(=O)[C@@]1(C)[C@H]2C(=O)N(Cc3ccccc3)C(=O)[C@H]2[C@H]2CN=C(SCc3ccccc3)N21 ?
SARS PLP yeast: 29%

How did CC(=O)c1ccc(NC(=O)CN2C(=O)CCc3ccccc32)cc1 do in these assays?
Sm TGR inh: -3%

What do the screens show for `COc1ccc(CNC2CC(C)N(C)CC2C)cc1OC` (stereo unspecified)?
Pf growth 48h: 10µM*; Pf growth 96h: -18%; Sm TGR inh: -4%; SARS PLP yeast: -2%

Results for COc1ccc(C)cc1NC(=O)CNC(c1ccccc1)c1ccccc1 ?
Pf growth 48h: 7.4µM*; Pf growth 96h: inconclusive; Sm TGR inh: -19%; SARS PLP yeast: 1%

Results for COC(=O)c1cc2c(s1)c1cnn(Cc3ccccc3F)c(=O)c1n2C ?
Pf growth 48h: 5%; Pf growth 96h: inconclusive; Sm TGR inh: 2%; SARS PLP yeast: 1%

How did Cc1ccc(S(=O)(=O)N2CCCC2)cc1C(=O)N1CCN(Cc2ccccc2)CC1 do in these assays?
Pf growth 48h: 24%; Pf growth 96h: inconclusive; Sm TGR inh: -20%; SARS PLP yeast: 2%

What do the screens show for `CN1CCN(c2nc3c(c(=O)[nH]c(=O)n3C)n2CC(N)=O)CC1`?
Pf growth 48h: inconclusive; Pf growth 96h: 13µM*; Sm TGR inh: 4%; SARS PLP yeast: 2%

How did COc1ccc(-n2nc(C(=O)N3CCN(c4ccccc4OC)CC3)c3c4ccccc4n(C)c3c2=O)cc1 do in these assays?
Sm TGR inh: -2%

Results for CNC(=S)N(CCc1ccc(OC)c(OC)c1)Cc1cc2c(C)cc(C)cc2[nH]c1=O ?
Pf growth 48h: inconclusive; Pf growth 96h: 12µM*; Sm TGR inh: -10%; SARS PLP yeast: -6%

How did O=C(Nc1ccncc1)C1CCCN(S(=O)(=O)c2cccc3cccnc23)C1 (stereo unspecified) do in these assays?
Pf growth 48h: -11%; Pf growth 96h: 5.9µM*; Sm TGR inh: -2%; SARS PLP yeast: -4%

Results for CC1CCN(CC(O)COc2ccc(-c3ccccc3)cc2)CC1 (stereo unspecified) ?
Pf growth 48h: inconclusive; Pf growth 96h: -16%; Sm TGR inh: 0%; SARS PLP yeast: -3%

What do the screens show for `Cc1ccccc1OCc1nc2ccccc2c(=O)n1/N=C/c1cccc([N+](=O)[O-])c1`?
Pf growth 48h: 80%; Pf growth 96h: 99%; Sm TGR inh: -8%; SARS PLP yeast: 10%

Results for O=C(CCN1C(=O)c2ccccc2C1=O)Nc1ccc(-c2cn3ccsc3n2)cc1 ?
Pf growth 48h: 6%; Pf growth 96h: inconclusive; Sm TGR inh: 2%; SARS PLP yeast: -12%

What do the screens show for `COc1cc(OC)cc(C(=O)N[C@H](C(=O)NC23CC4CC(CC(C4)C2)C3)C(C)C)c1`?
Pf growth 48h: 10µM*; Sm TGR inh: -3%; SARS PLP yeast: -6%

What do the screens show for `Cc1ccc2c(c1)N(CC(=O)NC1CCC(C)CC1)C(=O)c1cccnc1O2` (stereo unspecified)?
Pf growth 48h: inconclusive; Pf growth 96h: inconclusive; Sm TGR inh: 5%; SARS PLP yeast: 5%

Results for CC1(c2ccccc2)O[C@@H]2C[C@H]3[C@@H]4CCC5=CC(=O)C=C[C@]5(C)[C@@]4(F)[C@@H](O)C[C@]3(C)[C@]2(C(=O)CO)O1 (stereo partly specified) ?
Pf growth 48h: 0.83µM*; Pf growth 96h: 1.9µM*; Sm TGR inh: 21%; SARS PLP yeast: 0%

How did Cc1ccc2nsnc2c1N do in these assays?
Pf growth 48h: 4%; Pf growth 96h: 0%; Sm TGR inh: -15%; SARS PLP yeast: -1%

Results for Cc1ccc(CSc2nc3sc(C)c(C)c3c(=O)n2Cc2ccco2)cc1 ?
Pf growth 48h: inconclusive; Pf growth 96h: inconclusive; Sm TGR inh: -31%; SARS PLP yeast: -8%

What do the screens show for `CN(C)c1cc[n+](CC(=O)N2CCCc3ccccc32)cc1`?
Pf growth 48h: 5.2µM*; Pf growth 96h: inconclusive; Sm TGR inh: 4%; SARS PLP yeast: -4%

What do the screens show for `Oc1ccc(Cl)cc1CN1CCN(Cc2ccccc2)CC1`?
Pf growth 48h: 1.5µM*; Sm TGR inh: 1%; SARS PLP yeast: 0%

How did O=C(N/N=C\c1cccs1)c1sccc1-n1cccc1 do in these assays?
Pf growth 48h: inconclusive; Pf growth 96h: 13µM*; Sm TGR inh: 6%; SARS PLP yeast: -2%
